PMC5515408, “Sequence-specific DNA binding by MYC/MAX to low-affinity non-E-box motifs”
Over roughly 4,500 sequences, “log2 normalized fluorescence” has its median near -0.34; the highest 2% begin near 3.3. What follows is part of a selection rich in the highest values, with near analogues and random picks from the rest.

biological target: MAX:MAX (p21) (human, UniProt P61244-2 1-151); test: protein-binding microarray (anti-MAX antibody); PBM: 15 mM Tris-HCl pH 7.5, 100 mM KCl, 0.075% NP40, 7.5 mM beta-mercaptoethanol, 375 ng/ul BSA, 8 ng/ul poly(dA-dT):(dA-dT), 550 ng complex, 60 min, room tempe; high values mean tight binding; conditions: protein: recombinant; tags: 6xHis; chain copies: 2; label: 3' end of printed strand (linker) attached to glass slide; dsDNA, one strand shown
In short: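 Binding is reported as log2 normalized fluorescence. Recombinant His-tagged human MYC:MAX or MAX:MAX dimers expressed in E. coli (550 ng) were incubated with a custom Agilent glass array for 60 min at room temperature in Tris-KCl buffer, pH 7.5, containing NP40, BSA and poly(dA-dT) competitor. The array carried ~5000 unique 12-nt sequences, each spotted in triplicate and made double-stranded by primer extension, and bound protein was detected with anti-MAX and secondary antibodies and scanned at 543 nm.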

Chain of MAX:MAX (p21) (P61244 other isoform, or with tags, fused parts or gaps): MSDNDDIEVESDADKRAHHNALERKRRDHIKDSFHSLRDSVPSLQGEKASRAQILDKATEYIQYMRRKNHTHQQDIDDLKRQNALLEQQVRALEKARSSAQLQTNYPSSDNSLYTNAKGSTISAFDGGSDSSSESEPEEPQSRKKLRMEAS

Sequence | binding signal
CCGGCTGACACGTTATATTAATAGCTAAGATTACTATATCGACG | 2.87 log2 normalized fluorescence
CCGGCTGACACGTGGTATTAATAGCTAAGATTACTATATCGACG | 3.19 log2 normalized fluorescence
CCGGCTGATTGGATGTATTAATAGCTAAGATTACTATATCGACG | -0.659 log2 normalized fluorescence
CCGGCTGGCACGTGGTGTTAATAGCTAAGATTACTATATCGACG | 3.4 log2 normalized fluorescence
CCGGCAGACACGTGATCTTAATAGCTAAGATTACTATATCGACG | 3.05 log2 normalized fluorescence
CCGGCGGTCACGTGGTATTAATAGCTAAGATTACTATATCGACG | 3.37 log2 normalized fluorescence
CCGGCTCTCACGTGGTCTTAATAGCTAAGATTACTATATCGACG | 3.06 log2 normalized fluorescence
CCGGCTGAACCCTGGTATTAATAGCTAAGATTACTATATCGACG | -0.595 log2 normalized fluorescence
CCGGCGCCCACGTGGTATTAATAGCTAAGATTACTATATCGACG | 3.43 log2 normalized fluorescence
CCGGCTGCCACGTGGAATTAATAGCTAAGATTACTATATCGACG | 3.31 log2 normalized fluorescence
CCGGCTGAGCATCTGTATTAATAGCTAAGATTACTATATCGACG | 0.186 log2 normalized fluorescence
CCGGCTGACTCCGCGTATTAATAGCTAAGATTACTATATCGACG | -0.516 log2 normalized fluorescence
CCGGCTTTCACATGGTATTAATAGCTAAGATTACTATATCGACG | 3.34 log2 normalized fluorescence
CCGGCTGCCACGTGCGATTAATAGCTAAGATTACTATATCGACG | 3.47 log2 normalized fluorescence
CCGGCTCACACGTGATATTAATAGCTAAGATTACTATATCGACG | 3.31 log2 normalized fluorescence
CCGGCTGAGGGGGAGTATTAATAGCTAAGATTACTATATCGACG | 1.48 log2 normalized fluorescence
CCGGCTGACACGTGGGCTTAATAGCTAAGATTACTATATCGACG | 3.35 log2 normalized fluorescence
CCGGCTGAACGCCTGTATTAATAGCTAAGATTACTATATCGACG | 0.727 log2 normalized fluorescence
CCGGCTGACACGTGTAGTTAATAGCTAAGATTACTATATCGACG | 3.17 log2 normalized fluorescence
CCGGCGCGCACGTGGTATTAATAGCTAAGATTACTATATCGACG | 3.39 log2 normalized fluorescence
CCGGCTGATGTCCAGTATTAATAGCTAAGATTACTATATCGACG | -0.249 log2 normalized fluorescence
CCGGCAGACACGAGGTATTAATAGCTAAGATTACTATATCGACG | 3.44 log2 normalized fluorescence
CCGGCTGAAGGCGCGTATTAATAGCTAAGATTACTATATCGACG | -0.33 log2 normalized fluorescence
CCGGCTGAGACCCTGTATTAATAGCTAAGATTACTATATCGACG | -0.583 log2 normalized fluorescence

Sequence | binding signal
CCGGCCGACATGTGGTATTAATAGCTAAGATTACTATATCGACG | 3.18 log2 normalized fluorescence
CCGGCTGAAGGATTGTATTAATAGCTAAGATTACTATATCGACG | -0.589 log2 normalized fluorescence
CCGGCCACCACGTGGTATTAATAGCTAAGATTACTATATCGACG | 3.24 log2 normalized fluorescence
CCGGCTGACACGTGGTCTTAATAGCTAAGATTACTATATCGACG | 3.21 log2 normalized fluorescence
CCGGCTGAAAAACCGTATTAATAGCTAAGATTACTATATCGACG | -0.672 log2 normalized fluorescence
CCGGCTACTACGTGGTATTAATAGCTAAGATTACTATATCGACG | 1.83 log2 normalized fluorescence
CCGGCTGAATAAGCGTATTAATAGCTAAGATTACTATATCGACG | -0.651 log2 normalized fluorescence
CCGGCTGACAACTTGTATTAATAGCTAAGATTACTATATCGACG | -0.311 log2 normalized fluorescence
CCGGCTGAGGAGAGGTATTAATAGCTAAGATTACTATATCGACG | -0.732 log2 normalized fluorescence
CCGGCTGATGCAGCGTATTAATAGCTAAGATTACTATATCGACG | -0.0989 log2 normalized fluorescence
CCGGCTGAGTCTGCGTATTAATAGCTAAGATTACTATATCGACG | -0.699 log2 normalized fluorescence
CCGGCAGACACGAGGTTTTAATAGCTAAGATTACTATATCGACG | 3.03 log2 normalized fluorescence
CCGGCTGATAGGAGGTATTAATAGCTAAGATTACTATATCGACG | -0.743 log2 normalized fluorescence
CCGGCTGGCACGTGGCATTAATAGCTAAGATTACTATATCGACG | 3.03 log2 normalized fluorescence
CCGGCTGACTCGTGCTATTAATAGCTAAGATTACTATATCGACG | 3.13 log2 normalized fluorescence
CCGGCTGATCTCACGTATTAATAGCTAAGATTACTATATCGACG | -0.038 log2 normalized fluorescence
CCGGCTGCCACGCGGAATTAATAGCTAAGATTACTATATCGACG | 3.15 log2 normalized fluorescence
CCGGCCCACACGTGGTATTAATAGCTAAGATTACTATATCGACG | 2.95 log2 normalized fluorescence
CCGGCTGAAACGTGGAATTAATAGCTAAGATTACTATATCGACG | 2.54 log2 normalized fluorescence
CCGGCTGACCCGTCGTATTAATAGCTAAGATTACTATATCGACG | -0.382 log2 normalized fluorescence
CCGGCTTACACGTGGAATTAATAGCTAAGATTACTATATCGACG | 3.37 log2 normalized fluorescence
CCGGCTAACACGTGCTTTTAATAGCTAAGATTACTATATCGACG | 3.33 log2 normalized fluorescence
CCGGCTGACACGTGTCTTTAATAGCTAAGATTACTATATCGACG | 3.41 log2 normalized fluorescence
CCGGCGGGCACGTGGTATTAATAGCTAAGATTACTATATCGACG | 3.35 log2 normalized fluorescence

Sequence | binding signal
CCGGCTGACACGTAACATTAATAGCTAAGATTACTATATCGACG | 1.37 log2 normalized fluorescence
CCGGCTCACACGTGGTTTTAATAGCTAAGATTACTATATCGACG | 3.32 log2 normalized fluorescence
CCGGCTGAGTTACGGTATTAATAGCTAAGATTACTATATCGACG | -0.516 log2 normalized fluorescence
CCGGCTAGCACGTGGCATTAATAGCTAAGATTACTATATCGACG | 3.24 log2 normalized fluorescence
CCGGCCTGCACGTGGTATTAATAGCTAAGATTACTATATCGACG | 3.26 log2 normalized fluorescence
CCGGCTGACCGCGCGTATTAATAGCTAAGATTACTATATCGACG | 1.24 log2 normalized fluorescence
CCGGCCGACATGTGGTGTTAATAGCTAAGATTACTATATCGACG | 3.43 log2 normalized fluorescence
CCGGCGTCCACGTGGTATTAATAGCTAAGATTACTATATCGACG | 3.64 log2 normalized fluorescence
CCGGCCGGCACGTGGTATTAATAGCTAAGATTACTATATCGACG | 3.27 log2 normalized fluorescence
CCGGCTGACGTACAGTATTAATAGCTAAGATTACTATATCGACG | -0.0346 log2 normalized fluorescence
CCGGCTTACGCGTGGTATTAATAGCTAAGATTACTATATCGACG | 3.27 log2 normalized fluorescence
CCGGCTGATGGGTAGTATTAATAGCTAAGATTACTATATCGACG | -0.121 log2 normalized fluorescence
CCGGCTGACACGTGCCGTTAATAGCTAAGATTACTATATCGACG | 3.41 log2 normalized fluorescence
CCGGCTTACACGTGATATTAATAGCTAAGATTACTATATCGACG | 3.31 log2 normalized fluorescence
CCGGCGGACTCGTGGTATTAATAGCTAAGATTACTATATCGACG | 3.3 log2 normalized fluorescence
CCGGCTGAGCAGGGGTATTAATAGCTAAGATTACTATATCGACG | 0.451 log2 normalized fluorescence
CCGGCTGGCACGTGCTATTAATAGCTAAGATTACTATATCGACG | 3.25 log2 normalized fluorescence
CCGGCTGATCAGAGGTATTAATAGCTAAGATTACTATATCGACG | -0.421 log2 normalized fluorescence
CCGGCCTACACGTGGTATTAATAGCTAAGATTACTATATCGACG | 3.31 log2 normalized fluorescence
CCGGCTGACATAGCGTATTAATAGCTAAGATTACTATATCGACG | -0.366 log2 normalized fluorescence
CCGGCTGACGCCGTGTATTAATAGCTAAGATTACTATATCGACG | 0.693 log2 normalized fluorescence
CCGGCTGACCTGCTGTATTAATAGCTAAGATTACTATATCGACG | 0.214 log2 normalized fluorescence
CCGGCTGACGGTTCGTATTAATAGCTAAGATTACTATATCGACG | -0.498 log2 normalized fluorescence
CCGGCTCACACGTGGGCTTAATAGCTAAGATTACTATATCGACG | 3.27 log2 normalized fluorescence
